Laboratory results as given in paper PMC11062922 (Nature Chemical Biology, 2023).
Where two headings read alike, the source gives them in different places.

How the values were obtained:
Set-up in all cases: species or system human, MV4-11 + K-562 + COLO205 + SK-N-BE2 + OVCAR-8
[1] = system: ACAD11; settings: read-out: apparent Kd, n = 1
[2] = system: MAP3K11; settings: read-out: apparent Kd, n = 1
[3] = system: MAPK14; settings: read-out: apparent Kd, compound concentrations: 100 nM and 1000 nM (sheet 'Samples'), n = 1
[4] = system: ABL2; settings: read-out: apparent Kd; compound concentrations: 100 nM and 1000 nM (sheet 'Samples'), CATDS: 5.0197498438992799E-3; n = 1
[5] = system: BCR; settings: read-out: apparent Kd; compound concentrations: 100 nM and 1000 nM (sheet 'Samples'), CATDS: 5.2917709527679404E-3; n = 1
[6] = system: BUB1; settings: read-out: apparent Kd, compound concentrations: 100 nM and 1000 nM (sheet 'Samples'), n = 1
[7] = system: CDK5; settings: read-out: apparent Kd; compound concentrations: 100 nM and 1000 nM (sheet 'Samples'), CATDS: 4.5442394594478004E-3; n = 1
[8] = system: CSNK1E; settings: read-out: apparent Kd, compound concentrations: 100 nM and 1000 nM (sheet 'Samples'), n = 1
[9] = system: EPHB2; settings: read-out: apparent Kd; compound concentrations: 100 nM and 1000 nM (sheet 'Samples'), CATDS: 4.50420726302921E-3; n = 1
[10] = system: EPHB4; settings: read-out: apparent Kd; compound concentrations: 100 nM and 1000 nM (sheet 'Samples'), CATDS: 5.4338505062104699E-3; n = 1
[11] = system: HCK; settings: read-out: apparent Kd; compound concentrations: 100 nM and 1000 nM (sheet 'Samples'), CATDS: 4.5358126876330496E-3; n = 1
[12] = system: JAK1; settings: read-out: apparent Kd, n = 1
[13] = system: JAK2; settings: read-out: apparent Kd, n = 1
[14] = system: MAP4K1; settings: read-out: apparent Kd, n = 1
[15] = system: PIK3CG; settings: read-out: apparent Kd, n = 1
[16] = system: ROCK1; settings: read-out: apparent Kd, n = 1
[17] = system: TNK1; settings: read-out: apparent Kd, compound concentrations: 100 nM and 1000 nM (sheet 'Samples'), n = 1
[18] = system: PRKX; settings: read-out: apparent Kd, compound concentrations: 100 nM and 1000 nM (sheet 'Samples'), n = 1
[19] = system: TGFBR2; settings: read-out: apparent Kd, n = 1
[20] = system: ICK; settings: read-out: apparent Kd, compound concentrations: 100 nM and 1000 nM (sheet 'Samples'), n = 1
[21] = compound concentrations:100 nM and 1000 nM (sheet 'Samples')

Which potency estimated from few doses ([1]; compound concentrations: 100 nM and 1000 nM (sheet 'Samples'), CATDS: 1.8100646511475499E-2) does the source give for CN(c1ccc(NC(=O)N2CCN(CCCN3CCOCC3)CC2)cc1)c1ccnc(Nc2ccc(CS(C)(=O)=O)cc2)n1.Cl [GW830899A] here?
The potency estimated from few doses was 2.06 µM.

And the potency estimated from few doses ([2]; compound concentrations: 100 nM and 1000 nM (sheet 'Samples'), CATDS: 1.83131031951747E-2)?
The potency estimated from few doses was 1.98 µM.

What about the potency estimated from few doses ([3]; CATDS: 2.4950407737396499E-2) of the same molecule?
Its potency estimated from few doses is 0.905 µM.

With Cn1ncc2c(N)ncnc21 [SKF-18267] as the molecule, how does the potency estimated from few doses [4] read?
Its potency estimated from few doses is 0.808 µM.

And the potency estimated from few doses ([1]; compound concentrations: 100 nM and 1000 nM (sheet 'Samples'), CATDS: 4.0481268472205602E-3)?
The potency estimated from few doses was 1.3 µM.

What about the potency estimated from few doses [5] of the same molecule?
The potency estimated from few doses was 0.729 µM.

What about the potency estimated from few doses ([6]; CATDS: 3.8134095637251098E-3) of the same molecule?
Its potency estimated from few doses is 1.51 µM.

What about the potency estimated from few doses [7] of the same molecule?
The potency estimated from few doses was 0.993 µM.

What about the potency estimated from few doses ([8]; CATDS: 4.2831601683339304E-3) of the same molecule?
The potency estimated from few doses was 1.13 µM.

And the potency estimated from few doses [9]?
Its potency estimated from few doses is 1.01 µM.

And the potency estimated from few doses [10]?
The potency estimated from few doses was 0.694 µM.

What about the potency estimated from few doses [11] of the same molecule?
The potency estimated from few doses was 0.997 µM.

What about the potency estimated from few doses ([12]; compound concentrations: 100 nM and 1000 nM (sheet 'Samples'), CATDS: 4.8033962123192799E-3) of the same molecule?
Its potency estimated from few doses is 0.883 µM.

What about the potency estimated from few doses ([13]; compound concentrations: 100 nM and 1000 nM (sheet 'Samples'), CATDS: 4.4372825621257503E-3) of the same molecule?
The potency estimated from few doses was 1.05 µM.

What about the potency estimated from few doses ([2]; compound concentrations: 100 nM and 1000 nM (sheet 'Samples'), CATDS: 4.0610212954189503E-3) of the same molecule?
The potency estimated from few doses was 1.29 µM.

And the potency estimated from few doses ([14]; compound concentrations: 100 nM and 1000 nM (sheet 'Samples'), CATDS: 5.1468947283468203E-3)?
The potency estimated from few doses was 0.769 µM.

What about the potency estimated from few doses ([3]; CATDS: 5.3577076045461004E-3) of the same molecule?
Its potency estimated from few doses is 0.712 µM.

What about the potency estimated from few doses ([15]; compound concentrations: 100 nM and 1000 nM (sheet 'Samples'), CATDS: 9.5970287600273298E-3) of the same molecule?
The potency estimated from few doses was 0.28 µM.

What about the potency estimated from few doses ([16]; compound concentrations: 100 nM and 1000 nM (sheet 'Samples'), CATDS: 4.4818399275614899E-3) of the same molecule?
The potency estimated from few doses was 1.02 µM.

And the potency estimated from few doses ([17]; CATDS: 5.3510619534007497E-3)?
The potency estimated from few doses was 0.714 µM.

What does the source list for Cl.Cl.NCC(C(=O)Nc1cc(Br)c(-c2ccnc3[nH]ccc23)s1)c1ccccc1.NCC(C(=O)Nc1cc(Br)c(-c2ccnc3[nH]ccc23)s1)c1ccccc1 (centres unmarked) [GSK1269851A]?
potency estimated from few doses [1, 21]: 1.26 µM; potency estimated from few doses [16, 21]: 0.894 µM

COc1cccc2c(-c3ccncc3)c(-c3ccc(F)cc3)nn12 [GW468513X] was tested. Which potency estimated from few doses ([6]; CATDS: 4.5362878745682803E-2) did it give?
The potency estimated from few doses was 0.739 µM.

What about the potency estimated from few doses ([8]; CATDS: 8.4108879944504403E-2) of the same molecule?
Its potency estimated from few doses is 0.14 µM.

And the potency estimated from few doses ([3]; CATDS: 0.16592681304069401)?
Its potency estimated from few doses is 0.0428 µM.

CCn1c(-c2nonc2N)nc2c(-c3ccccc3)ncc(OCCCN)c21.CCn1c(-c2nonc2N)nc2c(-c3ccccc3)ncc(OCCCN)c21.O=C(O)C(F)(F)F.O=C(O)C(F)(F)F [GSK260205A] was tested. Which potency estimated from few doses ([6]; CATDS: 0.117322615111941) did it give?
Its potency estimated from few doses is 0.059 µM.

What about the potency estimated from few doses ([8]; CATDS: 3.6163147578600598E-2) of the same molecule?
Its potency estimated from few doses is 0.706 µM.

And the potency estimated from few doses ([3]; CATDS: 4.1756268177550598E-2)?
The potency estimated from few doses was 0.478 µM.

What does the source list for Fc1ccc(-c2c(-c3ccncc3)[nH]c3cccnc23)cc1 [RO1153853-000]?
potency estimated from few doses ([6]; CATDS: 4.9666048128405298E-2): 1.69 µM; potency estimated from few doses ([8]; CATDS: 9.9990073063758705E-2): 0.274 µM; potency estimated from few doses ([3]; CATDS: 9.4137479402045199E-2): 0.308 µM

For CCn1c(-c2nonc2N)nc2c(C#CC(C)(C)O)nc(CN3CCCC3)cc21 [GSK1000163A], which potency estimated from few doses ([18]; CATDS: 0.25481287922850399) is on record?
Its potency estimated from few doses is 0.759 µM.

Which potency estimated from few doses [14, 21] does the source give for CNC(=O)c1ccccc1Nc1nc(Nc2ccc(N3CCOCC3)cc2)ncc1Cl.Cl [GSK1576028A] here?
Its potency estimated from few doses is 0.387 µM.

With O=C1NC(=O)C(N2CCc3ccccc32)=C1c1ccccc1Cl [SB-373598] as the molecule, how does the potency estimated from few doses [15, 21] read?
The potency estimated from few doses was 1.11 µM.

For CC(C)N1CCC(n2cnc(-c3ccc(F)cc3)c2-c2ccnc(N)n2)CC1 [SB-223132], which potency estimated from few doses ([3]; CATDS: 8.3649714811029202E-2) is on record?
The potency estimated from few doses was 0.04 µM.

With O=C1NC(=O)/C(=C/c2ccc3ncccc3c2)S1 [RO4603632-000] as the molecule, how does the potency estimated from few doses ([15]; compound concentrations: 100 nM and 1000 nM (sheet 'Samples'), CATDS: 0.208226533332634) read?
Its potency estimated from few doses is 0.948 µM.

With CONC1=NC(=O)/C(=C/c2ccc3ncccc3c2)S1 [RO4613269-000] as the molecule, how does the potency estimated from few doses ([15]; compound concentrations: 100 nM and 1000 nM (sheet 'Samples'), CATDS: 0.172527207279461) read?
Its potency estimated from few doses is 0.606 µM.

For CN1C[C@@H]2Cn3c(c(C4=C(c5cn(C)c6ccccc56)C(=O)NC4=O)c4ccccc43)C[C@H]2C1.Cl [RO0320234-001], which potency estimated from few doses [15, 21] is on record?
Its potency estimated from few doses is 1.4 µM.

Which potency estimated from few doses ([18]; CATDS: 0.16139090072401199) does the source give for CCn1c(-c2nonc2N)nc2c(C#CC(C)(C)O)nc(OC[C@@H](N)c3ccccc3)cc21 [GSK938890A] here?
Its potency estimated from few doses is 0.0366 µM.

Which potency estimated from few doses [19, 21] does the source give for Cc1cccc(-c2nc(Nc3ccncc3)c3sccc3n2)n1 [GW869641X] here?
The potency estimated from few doses was 0.363 µM.

With CCn1c(-c2nonc2N)nc2c(C#CCN)ncc(OCCCN)c21.O=C(O)C(F)(F)F [GSK561866B] as the molecule, how does the potency estimated from few doses ([13]; compound concentrations: 100 nM and 1000 nM (sheet 'Samples'), CATDS: 0.29802313015986498) read?
The potency estimated from few doses was 0.0129 µM.

What about the potency estimated from few doses ([16]; compound concentrations: 100 nM and 1000 nM (sheet 'Samples'), CATDS: 8.4465602866789904E-2) of the same molecule?
The potency estimated from few doses was 1.01 µM.

Which potency estimated from few doses [13, 21] does the source give for Cl.NCc1ccc(-c2nc(-c3ccc(Cl)c(O)c3)c(-c3ccncc3)[nH]2)cc1 [SB-476429-A] here?
The potency estimated from few doses was 0.347 µM.

And the potency estimated from few doses [19, 21]?
Its potency estimated from few doses is 1.2 µM.

How did the potency estimated from few doses ([20]; CATDS: 2.2639550880060699E-2) turn out when CNCC#Cc1c(F)ccc2c1/C(=C/c1[nH]ccc1OC)C(=O)N2.Cl [RO0281601-001] was run?
The potency estimated from few doses was 1.7 µM.

What about the potency estimated from few doses ([12]; compound concentrations: 100 nM and 1000 nM (sheet 'Samples'), CATDS: 3.3581024780386999E-2) of the same molecule?
Its potency estimated from few doses is 0.52 µM.

What about the potency estimated from few doses ([14]; compound concentrations: 100 nM and 1000 nM (sheet 'Samples'), CATDS: 2.76705176427572E-2) of the same molecule?
Its potency estimated from few doses is 0.879 µM.

How did the potency estimated from few doses [12, 21] turn out when Cc1cccc(Nc2nc(N[C@H]3CCNC3)ncc2C(N)=O)c1.Cl [GSK2197149A] was run?
Its potency estimated from few doses is 1.24 µM.

And the potency estimated from few doses [2, 21]?
Its potency estimated from few doses is 1.33 µM.

And the potency estimated from few doses [15, 21]?
The potency estimated from few doses was 0.819 µM.

And the potency estimated from few doses [19, 21]?
The potency estimated from few doses was 1.87 µM.

How did the potency estimated from few doses [1, 21] turn out when CNCc1ccc(-c2cc(-c3nc(-c4ccc(S(=O)(=O)C(C)C)cc4)cnc3N)on2)cc1 [VE-822] was run?
Its potency estimated from few doses is 0.321 µM.

Which results are given for CN(c1ccc(NC(=O)NCCN2CCOCC2)cc1)c1ccnc(Nc2ccc(CS(C)(=O)=O)cc2)n1.Cl [GW830365A]?
potency estimated from few doses ([19]; compound concentrations: 100 nM and 1000 nM (sheet 'Samples'), CATDS: 5.51715170179801E-2): 0.958 µM; potency estimated from few doses ([17]; CATDS: 5.9117233589801498E-2): 0.792 µM

Which results are given for Cl.Cl.NC(CNC(=O)c1cc(Br)c(-c2ccnc3[nH]ccc23)s1)c1ccccc1.NC(CNC(=O)c1cc(Br)c(-c2ccnc3[nH]ccc23)s1)c1ccccc1 (centres unmarked) [GSK1322949A]?
potency estimated from few doses ([20]; CATDS: 2.9774635875568601E-2): 1.23 µM; potency estimated from few doses ([16]; compound concentrations: 100 nM and 1000 nM (sheet 'Samples'), CATDS: 9.3197598269089799E-2): 0.181 µM
